Reference: PubChem BioAssay AID1159580 (chemical genetic matrix, 2015)
The whole screen tested about 5,500 compounds, of which about 2,000 (36%) were called active. Another 18% or so got no clear call; they are omitted. Rule as the data show it: active = normalized growth mostly below about 0.91 (no sharp cut-off); inconclusive = no clear call, values can overlap the other calls; inactive = mostly above about 0.92. Some of the results follow.

Assay: chemical genetic growth profiling, strain panel (AID 1159580);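 also: tested at 20 µM; growth read once vehicle control cultures reached saturation at 30 °C; 1 = growth at the plate median or of vehicle wells; lower values mean less growth of the strain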
Conditions: growth OD

Measured: normalized growth

Nc1cc(-c2ccncc2)c[nH]c1=O
inactive: S. cerevisiae deletion strains, locus YJR043C, strain POL32, stronger effect = lower value 0.89 | S. cerevisiae deletion strains, locus YJR066W, strain TOR1, stronger effect = lower value 0.973 | S. cerevisiae deletion strains, locus YJR075W, strain HOC1, stronger effect = lower value 0.942 | S. cerevisiae deletion strains, locus YKL009W, strain mrt4, stronger effect = lower value 0.977 | S. cerevisiae deletion strains, locus YKL068W, stronger effect = lower value 0.977 | S. cerevisiae deletion strains, locus YKL085W, strain MDH1 (second series), stronger effect = lower value 0.989 | S. cerevisiae deletion strains, locus YKL085W, strain MDH1, stronger effect = lower value 0.989 | S. cerevisiae deletion strains, locus YKL190W, strain CNB1, stronger effect = lower value 0.974 | S. cerevisiae deletion strains, locus YKR026C, strain gcn3, stronger effect = lower value 0.947 | S. cerevisiae deletion strains, locus YKR091W, strain srl3, stronger effect = lower value 0.976 | S. cerevisiae deletion strains, locus YLL041C, strain sdh2, stronger effect = lower value 0.933 | S. cerevisiae deletion strains, locus YLR039C, strain RIC1, stronger effect = lower value 0.981 | S. cerevisiae deletion strains, locus YLR058C, strain SHM2, stronger effect = lower value 0.975 | S. cerevisiae deletion strains, locus YLR102C, strain apc9, stronger effect = lower value 0.983 | S. cerevisiae deletion strains, locus YLR113W, strain HOG1, stronger effect = lower value 1.02 | S. cerevisiae deletion strains, locus YLR262C, strain YPT6 (second series), stronger effect = lower value 1.01 | S. cerevisiae deletion strains, locus YLR262C, strain YPT6, stronger effect = lower value 0.978 | S. cerevisiae deletion strains, locus YLR268W, strain sec22, stronger effect = lower value 0.908 | S. cerevisiae deletion strains, locus YLR342W, strain FKS1 (second series), stronger effect = lower value 0.87 | S. cerevisiae deletion strains, locus YLR342W, strain FKS1, stronger effect = lower value 0.952 | S. cerevisiae deletion strains, locus YLR357W, strain rsc2, stronger effect = lower value 0.972 | S. cerevisiae deletion strains, locus YLR384C, strain iki3, stronger effect = lower value 0.966 | S. cerevisiae deletion strains, locus YLR418C, strain cdc73, stronger effect = lower value 0.882 | S. cerevisiae deletion strains, locus YML032C, strain rad52, stronger effect = lower value 0.986 | S. cerevisiae deletion strains, locus YML120C, strain ndi1, stronger effect = lower value 0.979 | S. cerevisiae deletion strains, locus YML124C, strain tub3, stronger effect = lower value 0.971 | S. cerevisiae deletion strains, locus YMR078C, strain ctf18, stronger effect = lower value 0.949 | S. cerevisiae deletion strains, locus YMR125W, strain sto1, stronger effect = lower value 0.955 | S. cerevisiae deletion strains, locus YMR129W, stronger effect = lower value 0.955 | S. cerevisiae deletion strains, locus YMR231W, strain pep5, stronger effect = lower value 0.965 | S. cerevisiae deletion strains, locus YMR263W, strain SAP30, stronger effect = lower value 0.977 | S. cerevisiae deletion strains, locus YMR307W, strain GAS1, stronger effect = lower value 0.937 | S. cerevisiae deletion strains, locus YNL067W, strain RPL9B, stronger effect = lower value 0.888 | S. cerevisiae deletion strains, locus YNL183C, strain NPR1, stronger effect = lower value 0.977 | S. cerevisiae deletion strains, locus YNL250W, strain rad50, stronger effect = lower value 0.963 | S. cerevisiae deletion strains, locus YNL271C, strain bni1, stronger effect = lower value 0.989 | S. cerevisiae deletion strains, locus YNL298W, strain CLA4, stronger effect = lower value 0.988 | S. cerevisiae deletion strains, locus YNL322C, strain KRE1 (second series), stronger effect = lower value 0.907 | S. cerevisiae deletion strains, locus YNR052C, strain pop2, stronger effect = lower value 0.994 | S. cerevisiae deletion strains, locus YOL006C, strain TOP1, stronger effect = lower value 0.573 | S. cerevisiae deletion strains, locus YOL012C, strain htz1 0.865 | S. cerevisiae deletion strains, locus YOL147C, strain pex11, stronger effect = lower value 0.979 | S. cerevisiae deletion strains, locus YOR001W, strain rrp6, stronger effect = lower value 0.967 | S. cerevisiae deletion strains, locus YOR069W, strain VPS5, stronger effect = lower value 0.967 | S. cerevisiae deletion strains, locus YOR080W, strain dia2, stronger effect = lower value 0.965 | S. cerevisiae deletion strains, locus YOR144C, strain elg1, stronger effect = lower value 0.986 | S. cerevisiae deletion strains, locus YOR184W, strain ser1, stronger effect = lower value 0.893 | S. cerevisiae deletion strains, locus YOR231W, strain MKK1, stronger effect = lower value 1.01 | S. cerevisiae deletion strains, locus YOR290C, strain snf2, stronger effect = lower value 0.91 | S. cerevisiae deletion strains, locus YOR316C, strain cot1, stronger effect = lower value 0.98 | S. cerevisiae deletion strains, locus YPL078C, strain atp4, stronger effect = lower value 0.973 | S. cerevisiae deletion strains, locus YPL241C, strain CIN2, stronger effect = lower value 0.993 | S. cerevisiae deletion strains, locus YPL256C, strain CLN2, stronger effect = lower value 1.08 | S. cerevisiae deletion strains, locus YPR119W, strain clb2, stronger effect = lower value 0.987 | S. cerevisiae deletion strains, locus YPR141C, strain kar3, stronger effect = lower value 0.972 | S. cerevisiae deletion strains, locus YPR167C, strain met16, stronger effect = lower value 0.928 | S. cerevisiae strains, strain wild type, stronger effect = lower value 0.958
active: S. cerevisiae deletion strains, locus YKL160W, strain elf1, stronger effect = lower value 0.689 | S. cerevisiae deletion strains, locus YKR001C, strain vps1, stronger effect = lower value 0.765 | S. cerevisiae deletion strains, locus YLL001W, strain dnm1, stronger effect = lower value 0.687 | S. cerevisiae deletion strains, locus YLL026W, stronger effect = lower value 0.826 | S. cerevisiae deletion strains, locus YLR027C, strain aat2, stronger effect = lower value 0.831 | S. cerevisiae deletion strains, locus YLR221C, strain rsa3, stronger effect = lower value 0.778 | S. cerevisiae deletion strains, locus YLR258W, strain gsy2, stronger effect = lower value 0.673 | S. cerevisiae deletion strains, locus YLR320W, strain mms22, stronger effect = lower value 0.273 | S. cerevisiae deletion strains, locus YLR330W, strain CHS5, stronger effect = lower value 0.878 | S. cerevisiae deletion strains, locus YLR370C, strain arc18, stronger effect = lower value 0.514 | S. cerevisiae deletion strains, locus YML016C, strain PPZ1, stronger effect = lower value 0.899 | S. cerevisiae deletion strains, locus YMR058W, strain fet3, stronger effect = lower value 0.871 | S. cerevisiae deletion strains, locus YMR205C, strain PFK2, stronger effect = lower value 0.559 | S. cerevisiae deletion strains, locus YMR223W, strain ubp8, stronger effect = lower value 0.848 | S. cerevisiae deletion strains, locus YNL071W, strain lat1, stronger effect = lower value 0.39 | S. cerevisiae deletion strains, locus YNL209W, strain ssb2, stronger effect = lower value 0.914 | S. cerevisiae deletion strains, locus YNL233W, strain BNI4, stronger effect = lower value 0.82 | S. cerevisiae deletion strains, locus YNL248C, strain rpa49, stronger effect = lower value 0.517 | S. cerevisiae deletion strains, locus YNL307C, strain MCK1, stronger effect = lower value 0.163 | S. cerevisiae deletion strains, locus YNR049C, strain mso1, stronger effect = lower value 0.889 | S. cerevisiae deletion strains, locus YOR061W, strain CKA2, stronger effect = lower value 0.887 | S. cerevisiae deletion strains, locus YOR070C, strain gyp1, stronger effect = lower value 0.814 | S. cerevisiae deletion strains, locus YOR083W, strain WHI5, stronger effect = lower value 0.858 | S. cerevisiae deletion strains, locus YOR106W, strain vam3, stronger effect = lower value 0.587 | S. cerevisiae deletion strains, locus YOR136W, strain idh2, stronger effect = lower value 0.899 | S. cerevisiae deletion strains, locus YOR265W, strain rbl2, stronger effect = lower value 0.768 | S. cerevisiae deletion strains, locus YOR270C, strain vph1, stronger effect = lower value 0.451 | S. cerevisiae deletion strains, locus YPL051W, strain arl3, stronger effect = lower value 0.792 | S. cerevisiae deletion strains, locus YPL106C, strain sse1, stronger effect = lower value 0.555 | S. cerevisiae deletion strains, locus YPL240C, strain hsp82, stronger effect = lower value 0.839 | S. cerevisiae deletion strains, locus YPR163C, strain tif3, stronger effect = lower value 0.603 | S. cerevisiae deletion strains, strain wtn01, stronger effect = lower value 0.848
